Source: PubChem BioAssay (NCATS)
The source made the active and inactive calls. Entries that show only a call come without a potency. Calls follow the shape of the dose curve; as a rule, active = well fitted activation curve with a large enough effect; inconclusive = small, poorly fitted or top-dose-only effect; inactive = flat fitted curve, though single readings scatter.

Assay: Confirmation and Secondary Assay for Modulators of Hemoglobin Beta Chain Splicing at IVS2 654 locus (AID 910);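 also: HeLa cells stably carrying EGFP split by mutant beta-globin IVS2-654 intron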;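 also: potency of activators that raise GFP signal by restoring correct splicing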
Details: HeLa EGFP-654 splicing reporter, GFP fluorescence, 48 h; series mostly up to 46.1 µM
Text: NIH Chemical Genomics Center [NCGC] NIH Molecular Libraries Screening Centers Network [MLSCN] MLSCN Grant: 1 X01 MH080684-01 PI Name: Dr. Ryszard Kole NCGC Assay Overview: Modulation of Alternative Splicing as Therapy Abnormal splicing is associated with a number of diseases, including cancer and genetic diseases such as cystic fibrosis, muscular dystrophy and beta-thalassemia. Alteration of disease associated splicing patterns provides a promising target for treatment. […] Mutations in the second intron of the b-globin gene at positions 654 or 705 are clinically relevant and cause mis-splicing which results in an out of frame gene product. […] EGFP-654 HeLa Cells as screen system. HeLa cell lines were stably transfected with a construct in which the EGFP (enhanced green fluorescent protein) cDNA was interrupted by the second intron of the beta-globin gene (IVS2-654). The ISV2 intron contains mutations which cause mis-splicing of EGFP and premature termination of EGFP which results in a nonfluorescent protein product. […] Expression of the transgene was driven by the CMV promoter. We concluded that a low molecular weight compound, which restored correct splicing of intron 2 would also generate functional EGFP protein, resulting in a fluorescent signal. Thus, the HeLa cells that express the EGFP-654 construct can be used for high throughput screening of a chemical library.
NCGC Assay Protocol Summary: Confirmatory Screening. Freshly thawed HeLa EGFP-654 cells were seeded in 5 ul of optimem media (Invitrogen) containing 2 % fetal calf serum (Hyclone) and 1x penicillin/streptomycin (Invitrogen) at a concentration of 500 cells per well in 1536-well plates. Cells were incubated overnight at 37C in 5% CO2. The next day, cells were treated with DMSO, 500 nM antisense ISV2 654 PNA control oligo, or library compound and allowed to grow at 37C in 5% CO2 for 2 days. The PNA oligo blocked the mutation site in the intron and allowed proper (wild type) splicing to occur, resulting in full length EGFP expression and also allowed for optimization of the assay parameters. Plates were read in the Acumen Explorer (TTP Labtech) using 488 nm laser excitation and 500-520 nm emission PMT filter in a 1 x 8 uM capture mode. Fluorescnet objects ranging in size from 5 to 250 uM were measured and the total peak GFP intensity for each well was used for data analysis. Keywords: Thalassemia, beta-thalassemia, beta-globin, EGFP, ISV2 654, ISV2 705, SSO, PNA, antisense, splicing, MLSMR, MLSCN, NIH Roadmap, qHTS, NCGC
Potency is read from the fitted curve at half-maximal effect.

Row | SMILES | Potency
1 | NCCCC(O)(P(=O)(O)O)P(=O)(O)O | inactive
2 | COc1ccc2cc3[n+](cc2c1OC)CCc1cc2c(cc1-3)OCO2 | inactive
3 | C1CCC(C(CC2CCCCN2)C2CCCCC2)CC1 (stereo not given) | inactive
4 | COC(=O)Nc1nc2ccc(S(=O)c3ccccc3)cc2[nH]1 (stereo not given) | inactive
5 | CC1=CC(=O)c2ccccc2C1=O | inactive
6 | CCCc1cc(C(N)=S)ccn1 | inactive
7 | COC(=O)Nc1nc2ccc(Sc3ccccc3)cc2[nH]1 | inactive
8 | Nc1ccc(S(=O)(=O)Nc2ccccn2)cc1 | inactive
9 | CN(CCOc1ccc(CC2SC(=O)NC2=O)cc1)c1ccccn1 (stereo not given) | inactive
10 | CCc1cc(C(N)=S)ccn1 | inactive
11 | COc1cc(NS(=O)(=O)c2ccc(N)cc2)nc(OC)n1 | inactive
12 | CN(C)CCc1c[nH]c2ccc(CS(=O)(=O)N3CCCC3)cc12 | inactive
13 | CNS(=O)(=O)Cc1ccc2[nH]cc(CCN(C)C)c2c1 | inactive
14 | Cc1cc(NS(=O)(=O)c2ccc(N)cc2)no1 | inactive
15 | Cc1cccc(N(C)C(=S)Oc2ccc3ccccc3c2)c1 | inactive
16 | CN1CCCC(n2nc(Cc3ccc(Cl)cc3)c3ccccc3c2=O)CC1 (stereo not given) | inactive
17 | CN(C)c1ccc(C(=C2C=CC(=[N+](C)C)C=C2)c2ccc(N(C)C)cc2)cc1 | inactive
18 | CCCCOc1ccc(CC(=O)NO)cc1 | inactive
19 | COc1ccc(C(=O)CC(=O)c2ccc(C(C)(C)C)cc2)cc1 | inactive
20 | O=c1oc2c(O)c(O)cc3c(=O)oc4c(O)c(O)cc1c4c23 | inactive

Row | SMILES | Potency
21 | COc1ccc2c(c1)c(CC(=O)OCC(=O)O)c(C)n2C(=O)c1ccc(Cl)cc1 | inactive
22 | COc1cnc(NS(=O)(=O)c2ccc(N)cc2)nc1 | inactive
23 | Cc1cccc(Nc2ccncc2S(=O)(=O)NC(=O)NC(C)C)c1 | inactive
24 | O=S(=O)(O)CCS | inactive
25 | O=C(O)c1cccnc1 | inactive
26 | CC1=NN(c2ccccc2)C(=O)C1 | inactive
27 | CCCCCCNC(=O)n1cc(F)c(=O)[nH]c1=O | inactive
28 | Nc1nc(=S)c2[nH]cnc2[nH]1 | 31.6 µM (active)
29 | OC(Cn1cncn1)(Cn1cncn1)c1ccc(F)cc1F | inactive
30 | CN(Cc1cc(Br)cc(Br)c1N)C1CCCCC1 | inactive
31 | CCCCS(=N)(=O)CCC(N)C(=O)O (stereo not given) | inactive
32 | Nc1nc(N)c2nc(CNc3ccc(C(=O)NC(CCC(=O)O)C(=O)O)cc3)cnc2n1 (stereo not given) | inactive
33 | COc1c(N2CCNC(C)C2)c(F)cc2c(=O)c(C(=O)O)cn(C3CC3)c12 (stereo not given) | inactive
34 | Oc1c(Cl)cc(Cl)c2cccnc12 | inactive
35 | NS(=O)(=O)c1cc2c(cc1Cl)NC(C(Cl)Cl)NS2(=O)=O (stereo not given) | inactive
36 | CCn1cc(C(=O)O)c(=O)c2cc(F)c(N3CCNCC3)nc21 | inactive
37 | COc1ccccc1OCC(O)COC(N)=O (stereo not given) | inactive
38 | COC(=O)Nc1nc2ccc(C(=O)c3ccccc3)cc2[nH]1 | inactive
39 | Cc1noc(NS(=O)(=O)c2ccc(N)cc2)c1C | inactive
40 | CC(=O)CC(c1ccccc1)c1c(O)c2ccccc2oc1=O (stereo not given) | inactive
